# Screening data (PubChem BioAssay)
# HT1080NT lethal: kills 2HG-producing HT-1080-NT fibrosarcoma cells | hit rate 1.6% among 360,000 | Potency, µM (highest dose often 46.1 µM), for the others: at the highest dose activity, negative = less viability, usual class: cytotoxic | HT-1080-NT fibrosarcoma viability, CellTiter-Glo ATP luminescence, 48 h;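 also: NT is the 2HG producing partner of a matched IDH1 knockdown line; 0% = DMSO-treated cells and -100% = media-only wells without cells; nearly all actives have a fitted effect of over 55% in size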
#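 Toxicity toward the 2HG-producing NT line was scored as %Activity, normalised to DMSO and no-cell wells, from CellTiter-Glo luminescence after 48 hours' treatment.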
# HT1080 IDH1KD tx: toxicity to HT-1080 IDH1 knockdown cells (counter line); HT-1080 IDH1 knockdown viability, ATP luminescence, 48 h; Potency, µM (highest dose often 46.1 µM), for inactives: top-dose activity, negative = toxicity, most hits filed as cytotoxic; hit rate 2% among 360,000;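 also: 0% = DMSO wells and -100% = cell-free medium wells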
#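 HT-1080-IDH1KD cells (IDH1 knocked down), 750/well in RPMI with 5% FBS, treated with compound 48 h at 37 degrees C. Viability by CellTiter-Glo luminescence, normalised to DMSO and no-cell wells; concentration-response curves classed.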
# KB-3-1 tox: kills parental KB-3-1 adenocarcinoma cells | KB-3-1 viability, CellTiter-Glo ATP luminescence, 72 h | Potency, µM (series often up to 46.1 µM), hits mostly cytotoxic | hit rate 1.4% among 400,000 | AID 1347075; also: % is scaled to controls: 0 for no effect and ±100 for the full control effect; nearly all actives have a fitted effect of over 60% in size
#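 Here the drug-naive KB-3-1 line serves as comparator for MDR sub-line selectivity; cells received compound titrations, 72 h at 37 °C, then CellTiter-Glo readout.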
# KB-V1 MDR tox: kills drug-selected multidrug resistant KB-V1 cells. hit rate 3.4% among 400,000. Potency, µM (doses to about 46.1 µM), hits mostly cytotoxic. KB-V1 MDR cells viability, CellTiter-Glo, 72 h; also: % is scaled to controls: 0 for no effect and ±100 for the full control effect; nearly all actives have a fitted effect of over 60% in size
#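 Cells of the MDR subline KB-V1 are plated, dosed with compound at multiple concentrations, and incubated 72 h at 37 degrees C; CellTiter-Glo is then added and luminescence read after 10 min.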
# SW480 rereplic: DNA re-replication induction in SW480 cells; SW480 DNA re-replication, Hoechst DNA content imaging, 48 h; Potency, µM (highest dose often 46.1 µM), without a hit: at the highest dose re-replication activation, usual class: activators; hit rate 1.8% among 340,000; AID 624297; also: % of control where 0% means no effect; nearly all actives have a fitted effect of over 55% in size
#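 250 cells/well; 23 nL cpd via pin tool; 48 hr, 37 C, 5% CO2; Hoechst 40 min; imager read of total nuclear intensity, ex 405/em 500-530 nm.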
# MCF10A rerep: inducers of DNA re-replication in MCF 10A breast cells; MCF 10A DNA re-replication, Hoechst nuclear intensity, 48 h; Potency, µM (top dose mostly 46.1 µM), for inactives: top-dose activity, positive = re-replication, hits mostly activators; hit rate 2.9% among 350,000; AID 624296; also: % of control where 0% means no effect; nearly all actives have a fitted effect of over 50% in size
# Starred values were filed as active, the others as inactive; i = inactive; ? = inconclusive; · = no result given. Rows were chosen to be rich in hits. Some 7.9% of all compounds tested hit in one or more screens of this group. Calls follow the shape of the dose curve; as a rule, active = well fitted curve in the direction sought with a large enough effect; inconclusive = small, poorly fitted or top-dose-only effect, or another doubt; inactive = no such curve, though single readings can be large; an effect the other way counts as inactive or inconclusive. Potency is read from the fitted curve at half-maximal effect.
SMILES,HT1080NT lethal,HT1080 IDH1KD tx,KB-3-1 tox,KB-V1 MDR tox,SW480 rereplic,MCF10A rerep
COCCNC(=O)C1CCCN(C(=O)/C=C/c2ccccc2)CC1 (centres undefined),24%,3%,i,i,·,·
CC(=O)c1ccc(NC2=NS(=O)(=O)c3ccccc32)cc1,·,·,i,?,·,·
Cc1nonc1C(=O)N/N=C/c1ccc(O)cc1O,?,2.1µM*,?,?,?,?
COc1ccc(C(CNc2nc(-c3cccnc3)nc3ccccc23)N(C)C)cc1 (centres undefined),16µM*,16µM*,i,i,245%,?
CN(C)S(=O)(=O)c1ccc(C(=O)Nc2nc(-c3cc4ccccc4o3)cs2)cc1,?,?,i,i,7%,4.6µM*
O=C(CSc1nnnn1-c1ccc2c(c1)OCO2)NCc1cccs1,-8%,-2%,i,i,-2%,7%
Cc1ccccc1OCC(=O)Nc1nc(-c2ccncc2)cs1,-16%,-10%,i,15µM*,-7%,7%
CCN1CCN(CCCNC(=O)c2cc3sccc3n2CC)CC1,0%,-1%,i,i,?,5%
CC(C)(O)C#Cc1ccc(N2C(c3ccsc3)=Cc3ccc(F)cc3C2c2c[nH]c3ccc(C#N)cc23)cc1 (centres undefined),?,23µM*,?,?,·,·
O=C(Nc1cccc(Cl)c1)Nc1nnc([C@H]2C[C@H](O)[C@@H](CO)O2)s1,-15%,5%,i,i,·,·
CCCC(C)(C)C(=O)N1CCC1(C)C(=O)NS(=O)(=O)c1cccc(Cl)c1 (centres undefined),-1%,?,i,i,·,·
CCOC(=O)c1ccc(N2C(=O)c3[nH]nc(-c4ccc(C)cc4)c3C2c2ccc(O)cc2)cc1 (centres undefined),·,·,?,i,·,·
O=C(/C=C/c1cn(-c2ccccc2)nc1-c1ccccc1)Nc1ccc(C(=O)O)cc1,?,23µM*,i,i,?,?
CCSc1ccccc1C(=O)Nc1cccc(OC)c1,25%,10%,i,18µM*,1%,0%
Cc1ccc(S(=O)(=O)CCC(=O)NC2CCCCC2)cc1,11%,4%,i,i,-5%,4%
Cc1c(Cl)cccc1NC(=S)NCCc1ccc(Cl)cc1,?,?,?,i,13µM*,16%
COc1ccccc1-n1cnc2cc(NS(=O)(=O)c3ccc(Br)cc3)ccc21,-15%,?,i,12µM*,14%,?
COC(=O)[C@@]12C[C@@H](CC(=O)NCc3cccs3)C(=O)N(Cc3ccco3)C1=CCC(C)(C)C2,-3%,-1%,i,?,·,·
COc1ccccc1N1CCN(S(=O)(=O)c2ccc([N+](=O)[O-])cc2)CC1,3%,5%,i,i,·,·
Cc1c(C(=O)NCc2ccco2)sc2nc(-c3ccccc3)cn12,?,?,16µM*,i,?,?
CCCCNC(=S)NCc1ccc2[nH]c3c(c2c1)CCCC3,-1%,-8%,i,21µM*,-16%,4%
COc1ccc(C2=NN(C(=O)COC(=O)c3ccc(S(C)(=O)=O)c([N+](=O)[O-])c3)C(c3ccco3)C2)cc1 (centres undefined),?,15µM*,?,?,12µM*,?
O=C1OC(Nc2ccc3c(c2)OCO3)c2ccccc21 (centres undefined),?,18µM*,?,?,?,?
CCOC(=O)c1c(C)[nH]c(C)c1S(=O)(=O)N(C)CC(=O)Nc1ccc(C)cc1C,·,·,i,i,·,·
CCc1nn(C(C)C(=O)N2CCN(Cc3ccccc3)CC2)c(=O)c2cc3occc3n12 (centres undefined),5%,5%,i,i,1%,-4%
CCn1c(C)nc2cc(S(N)(=O)=O)ccc21,-13%,-11%,i,i,18%,13µM*
CCCCCSc1nc2sc3c(c2c(=O)n1-c1ccc(OC)cc1)CCN(C(C)=O)C3,·,·,?,i,·,·
CCOC(=O)C1=C(CNCc2ccccc2)NC(=O)NC1c1ccc(C)cc1 (centres undefined),·,·,i,i,·,·
COc1ccc(NC(=O)CN2C(=O)C(C)Oc3ccccc32)c(OC)c1 (centres undefined),8%,-25%,i,16µM*,-15%,1%
